Data: PubChem BioAssay (NCATS)
Results filed as inconclusive are left out. Activity calls are given as the source filed them. Unless noted, the call rests on the fitted dose curve; in most records, active means well fitted curve in the direction sought with a large enough effect; inconclusive means small, poorly fitted or top-dose-only effect, or another doubt; inactive means no such curve, though single readings can be large; an effect the other way counts as inactive or inconclusive.

Assays:
[1] = AP1 Signaling Pathway (AID 357; active means well fitted curve in either direction with a large enough effect, not every such curve was filed as active;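 further: ME-180 reporter cells stimulated with EGF at its EC50 level; on the % scale 0 is the no-effect control and ±100 the full control effect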); details: ME-180 AP-1-bla reporter, EGF-induced, beta-lactamase ratio, 5 h; at 7.69 µM (top of the series) unless noted
Outline: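 First, ME-180 AP-1-bla cells were cultured overnight at 37 °C in low-serum Opti-MEM. Next, titrated compounds with EC50 EGF were incubated 5 hours. Finally, CCF4 was added for 2.5 hours and the 460/530 nm ratio recorded.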

[2] = Stat Signaling Pathway (AID 446; active means well fitted curve in either direction with a large enough effect, not every such curve was filed as active;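 further: ME-180 cervical cancer cells given 40 pM IL-6 alongside compound; SIE-controlled beta-lactamase reporter measured as 460/530 nm FRET emission ratio; on the % scale 0 is the no-effect control and ±100 the full control effect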)
Outline: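 ME-180 SIE-bla cells; overnight plating; cpd + IL-6 40 pM, 5 h, 37 C; LiveBLAzer 2.5 h RT; 460/530 nm emission ratio. Normalized to 300 pM IL-6 and 125 nM JAK inhibitor controls.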

[3] = biological target: Ubiquitin carboxyl-terminal hydrolase 1 (Homo sapiens) (UniProt O94782); assay: Inhibitors of USP1/UAF1: Pilot qHTS (AID 504865);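 further: rhodamine fluorescence freed from ubiquitin-rhodamine substrate followed over time; top concentration of the series differs between compounds; on the % scale 0 is the no-effect control and ±100 the full control effect; nearly all actives have a fitted effect of over 35% in size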
Outline: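 1nM USP1/UAF1 + cpd, 15 min RT; start w/ Ub-Rho 150nM final; kinetic FL 480/540 nm, 6 reads q60 s. Buffer 50mM HEPES pH 7.8, 0.5mM EDTA, 1mM TCEP, 0.01% Tween-20, 0.1 mg/ml BSA.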

[4] = biological target: Voltage-gated inwardly rectifying potassium channel KCNH2 (Homo sapiens) (UniProt Q12809); assay: qHTS Assay for Small Molecule Inhibitors of the Human hERG Channel Activity (AID 588834);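 further: top concentration of the series differs between compounds; on the % scale 0 is the no-effect control and ±100 the full control effect; lower thallium flux fluorescence means stronger hERG block; nearly all actives have a fitted effect of over 50% in size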
Outline: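 Concentration-response qHTS measuring drop in thallium-sensitive dye signal. U2OS cells carrying BacMam hERG; compound exposure ~10 min, then stimulation buffer and 2 min read at 1 sec intervals.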

[5] = biological target: Luciferin 4-monooxygenase (Photinus pyralis) (UniProt P08659); assay: Biochemical firefly luciferase enzyme assay for NPC (AID 624030);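 further: purified P. pyralis luciferase at 10 nM with luciferin and ATP substrate; 0% = DMSO and -100% = full luciferase inhibition by PTC124 control; nearly all actives have a fitted effect of over 70% in size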
Outline: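 Counter-screen for direct inhibition of the luciferase enzyme by approved-drug library compounds, run at 10 nM enzyme in 50 mM Tris acetate (final). Luminescence was read within 5 min of enzyme-buffer addition and normalized to PTC124 versus DMSO (0%).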

[6] = S16 Schwann cell viability assay (CellTiter-Glo assay) (AID 624031);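 further: cellular ATP luminescence as a viability measure; plate controls were DMSO-treated cells for no effect and cell-free wells for full effect; nearly all actives have a fitted effect of over 70% in size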
Outline: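 This viability control uses native rat S16 Schwann cells grown in DMEM plus 10% FBS. After a 24 h compound treatment at 37 °C, CellTiter-Glo luminescence reports ATP content, scaled against DMSO-treated and cell-free wells.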

[7] = S16 Schwann cell PMP22 intronic element firefly luciferase assay (AID 624032); further: potency means the concentration at half of the fitted maximal effect; nearly all actives have a fitted effect of over 30% in size
Outline: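 Rat S16 Schwann cells stably carrying a PMP22 intronic element-driven Fluc reporter were seeded overnight, then exposed to compounds for 24 h at 37 °C. Luminescence was normalized to PTC124 (positive control) and DMSO (0% activity).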

[8] = Cytotoxicity counterscreen for NFkB agonists and antagonists (AID 624476);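 further: cells exposed to compound for 48 hours; on the % scale 0 is the no-effect control and ±100 the full control effect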
[9] = qHTS Assay for Identification of Small Molecule Agonists for NFkB Signaling Pathway. (AID 624478); further: 0% is about no effect
Outline: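 NFkB-bla ME-180 cells carry a beta-lactamase reporter. They received compound plus TNF alpha at 10 pM final (its EC50) for 5 h at 37 C. Reporter activity was read as 460/530 nm emission ratio after 2 h LiveBLAzer substrate loading.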

[10] = qHTS Assay for Identification of Small Molecule Antagonists for NFkB Signaling Pathway. (AID 624479; calls by dose curve;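 further: pathway stimulated with TNF alpha; on the % scale 0 is the no-effect control and ±100 the full control effect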)
[11] = NCATS anti-infectives library activity on HEK293 viability as a counter-qHTS vs the C. elegans viability qHTS (AID 1745854)
Outline: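 HEK293 cells (1,500/well) exposed 24 hr at 37C to 1:5 titrations, up to 41.7 uM final; counter-screen to a C. elegans viability qHTS. Viability by CellTiter-Glo luminescence after 10 min at room temperature; digitonin as control.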

[12] = biological target: Glutathione peroxidase 1 (Homo sapiens) (UniProt P07203); assay: Primary qHTS Assay for Inhibitors of Recombinant Selenoprotein Glutathione Peroxidase 1 (GPX1) (AID 1845191); further: nearly all actives have a fitted effect of over 65% in size
Outline: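 Recombinant GPX1 (10 nM final) was preincubated with compound for 30 min at room temperature, then reacted with 1 mM GSH, 0.5 mM CHP, 0.5 mM NADPH and 100 nM glutathione reductase; NADPH fluorescence (340/450 nm) was read at 0 and 15 min.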

[13] = biological target: Phospholipid hydroperoxide glutathione peroxidase GPX4 (Homo sapiens) (UniProt P36969); assay: Primary qHTS Assay for Inhibitors of Recombinant Selenoprotein Glutathione Peroxidase 4 (GPX4) (AID 1845192); further: on the % scale 0 is the no-effect control and ±100 the full control effect; nearly all actives have a fitted effect of over 65% in size
Outline: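 GR-coupled readout: 100 nM GR, 1 mM GSH, 0.5 mM NADPH; NADPH fluorescence (ex 340/em 450 nm) read at t=0 and after 15 min RT. GPX4 200 nM, preincubated 30 min with compound; substrate 0.5 mM CHP.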

[14] = qHTS drug screen for cell cycle checkpoint inhibitors in PARPi-resistant BRCA-mutant ovarian cancer cell lines. (AID 1963452; calls by dose curve); details: PEO1/OlaR viability, CellTiter-Glo luminescence, 96 h, stronger effect = lower value
Outline: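 PEO1, PEO4 and PEO1/OlaR ovarian cancer cells, 600 per well, exposed 96 h at 37C to a dilution series. Viability read by CellTiter-Glo luminescence, normalized to DMSO and empty wells; activity summarized as Z-AUC.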

[15] = qHTS profiling for inhibitors of Plasmodium falciparum proliferation (AID 504749); further: nearly all actives have a fitted effect of over 60% in size; further: potency means the concentration at half of the fitted maximal effect;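 on activity, negative = inhibition: 0% = DMSO vehicle and full inhibition = artemisinin control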; details: P. falciparum in erythrocytes, SYBR Green DNA, 72 h, at 28.7 µM (top of the series)
Outline: (§1)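 Parasite proliferation within erythrocytes, 72 h exposure. Endpoint: SYBR Green I fluorescence after overnight lysis at room temperature. Controls: 0.29 uM artemisinin, DMSO.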

3D7 = assay: as above; details: P. falciparum in erythrocytes, SYBR Green DNA, 72 h; series mostly up to 28.7 µM
Outline: as §1

7G8 = assay: as above; details: P. falciparum in erythrocytes, SYBR Green DNA, 72 h; series mostly up to 28.7 µM
Outline: as §1

AA1029 = assay: as above; details: P. falciparum in erythrocytes, SYBR Green DNA, 72 h; series mostly up to 28.7 µM
Outline: as §1

AS120 = assay: as above; details: P. falciparum in erythrocytes, SYBR Green DNA, 72 h; series mostly up to 28.7 µM
Outline: as §1

ATS189 = assay: as above; details: P. falciparum in erythrocytes, SYBR Green DNA, 72 h; series mostly up to 28.7 µM
Outline: as §1

ATS95 = assay: as above; details: P. falciparum in erythrocytes, SYBR Green DNA, 72 h; series mostly up to 28.7 µM
Outline: as §1

C2A = assay: as above; details: P. falciparum in erythrocytes, SYBR Green DNA, 72 h; series mostly up to 28.7 µM
Outline: as §1

CP185 = assay: as above; details: P. falciparum in erythrocytes, SYBR Green DNA, 72 h; series mostly up to 28.7 µM
Outline: as §1

CP191 = assay: as above; details: P. falciparum in erythrocytes, SYBR Green DNA, 72 h; series mostly up to 28.7 µM
Outline: as §1

CP192 = assay: as above; details: P. falciparum in erythrocytes, SYBR Green DNA, 72 h; series mostly up to 28.7 µM
Outline: as §1

CP194 = assay: as above; details: P. falciparum in erythrocytes, SYBR Green DNA, 72 h; series mostly up to 28.7 µM
Outline: as §1

CP201 = assay: as above; details: P. falciparum in erythrocytes, SYBR Green DNA, 72 h; series mostly up to 28.7 µM
Outline: as §1

CP211 = assay: as above; details: P. falciparum in erythrocytes, SYBR Green DNA, 72 h; series mostly up to 28.7 µM
Outline: as §1

CP217 = assay: as above; details: P. falciparum in erythrocytes, SYBR Green DNA, 72 h; series mostly up to 28.7 µM
Outline: as §1

CP237 = assay: as above; details: P. falciparum in erythrocytes, SYBR Green DNA, 72 h; series mostly up to 28.7 µM
Outline: as §1

CP238 = assay: as above; details: P. falciparum in erythrocytes, SYBR Green DNA, 72 h; series mostly up to 28.7 µM
Outline: as §1

CP247 = assay: as above; details: P. falciparum in erythrocytes, SYBR Green DNA, 72 h; series mostly up to 28.7 µM
Outline: as §1

CP250 = assay: as above; details: P. falciparum in erythrocytes, SYBR Green DNA, 72 h; series mostly up to 28.7 µM
Outline: as §1

Phospholipid hydroperoxide glutathione peroxidase GPX4 (Homo sapiens), sequence (P36969 whole entry, looked up): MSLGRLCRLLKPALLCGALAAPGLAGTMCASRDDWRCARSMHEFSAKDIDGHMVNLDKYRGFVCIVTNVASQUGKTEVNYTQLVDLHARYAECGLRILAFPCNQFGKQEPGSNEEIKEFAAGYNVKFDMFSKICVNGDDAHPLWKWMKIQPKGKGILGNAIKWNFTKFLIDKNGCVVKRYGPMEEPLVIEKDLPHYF
Luciferin 4-monooxygenase (Photinus pyralis), sequence (P08659 whole entry, looked up): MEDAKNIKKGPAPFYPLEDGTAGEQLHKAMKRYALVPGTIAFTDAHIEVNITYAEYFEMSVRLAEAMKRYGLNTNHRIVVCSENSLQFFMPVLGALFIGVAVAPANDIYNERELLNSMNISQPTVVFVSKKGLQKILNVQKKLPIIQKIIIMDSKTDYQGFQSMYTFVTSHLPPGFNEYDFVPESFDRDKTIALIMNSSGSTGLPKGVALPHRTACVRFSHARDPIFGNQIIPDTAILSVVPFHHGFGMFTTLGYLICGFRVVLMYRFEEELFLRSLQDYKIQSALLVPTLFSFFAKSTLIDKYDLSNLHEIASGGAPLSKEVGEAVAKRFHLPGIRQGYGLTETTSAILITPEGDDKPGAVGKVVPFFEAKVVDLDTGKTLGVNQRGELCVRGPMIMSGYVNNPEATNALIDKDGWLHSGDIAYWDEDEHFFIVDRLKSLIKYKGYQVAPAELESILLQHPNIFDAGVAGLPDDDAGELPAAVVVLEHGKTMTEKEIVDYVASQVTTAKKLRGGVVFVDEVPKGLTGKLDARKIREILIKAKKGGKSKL
Glutathione peroxidase 1 (Homo sapiens), sequence (P07203 whole entry, looked up): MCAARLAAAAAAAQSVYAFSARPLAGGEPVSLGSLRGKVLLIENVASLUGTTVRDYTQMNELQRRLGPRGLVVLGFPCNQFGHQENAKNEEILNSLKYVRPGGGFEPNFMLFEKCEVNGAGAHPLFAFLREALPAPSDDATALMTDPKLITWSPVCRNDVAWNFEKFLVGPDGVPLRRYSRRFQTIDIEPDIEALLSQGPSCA
Ubiquitin carboxyl-terminal hydrolase 1 (Homo sapiens), sequence (O94782 whole entry, looked up): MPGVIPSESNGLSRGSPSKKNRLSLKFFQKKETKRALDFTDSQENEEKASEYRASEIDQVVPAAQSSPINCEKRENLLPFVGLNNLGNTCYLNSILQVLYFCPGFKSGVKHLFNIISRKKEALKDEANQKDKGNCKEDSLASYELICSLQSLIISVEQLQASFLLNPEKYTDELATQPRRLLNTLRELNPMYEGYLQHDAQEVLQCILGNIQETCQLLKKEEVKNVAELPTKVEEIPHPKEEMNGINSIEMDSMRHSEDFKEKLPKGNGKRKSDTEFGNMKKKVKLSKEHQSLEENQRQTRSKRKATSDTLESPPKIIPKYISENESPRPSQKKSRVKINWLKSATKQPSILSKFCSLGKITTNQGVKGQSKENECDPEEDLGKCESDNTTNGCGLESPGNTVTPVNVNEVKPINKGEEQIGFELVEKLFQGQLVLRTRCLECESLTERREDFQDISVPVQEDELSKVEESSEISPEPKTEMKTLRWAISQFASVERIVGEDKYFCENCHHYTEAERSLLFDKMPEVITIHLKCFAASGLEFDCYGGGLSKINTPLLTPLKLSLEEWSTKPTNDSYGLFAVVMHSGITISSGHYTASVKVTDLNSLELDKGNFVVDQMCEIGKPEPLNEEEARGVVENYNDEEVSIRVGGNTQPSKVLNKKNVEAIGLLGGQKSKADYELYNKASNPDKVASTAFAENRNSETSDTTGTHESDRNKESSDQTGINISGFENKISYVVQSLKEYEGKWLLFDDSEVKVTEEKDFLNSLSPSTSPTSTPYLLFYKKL
Voltage-gated inwardly rectifying potassium channel KCNH2 (Homo sapiens), sequence (Q12809 whole entry, looked up): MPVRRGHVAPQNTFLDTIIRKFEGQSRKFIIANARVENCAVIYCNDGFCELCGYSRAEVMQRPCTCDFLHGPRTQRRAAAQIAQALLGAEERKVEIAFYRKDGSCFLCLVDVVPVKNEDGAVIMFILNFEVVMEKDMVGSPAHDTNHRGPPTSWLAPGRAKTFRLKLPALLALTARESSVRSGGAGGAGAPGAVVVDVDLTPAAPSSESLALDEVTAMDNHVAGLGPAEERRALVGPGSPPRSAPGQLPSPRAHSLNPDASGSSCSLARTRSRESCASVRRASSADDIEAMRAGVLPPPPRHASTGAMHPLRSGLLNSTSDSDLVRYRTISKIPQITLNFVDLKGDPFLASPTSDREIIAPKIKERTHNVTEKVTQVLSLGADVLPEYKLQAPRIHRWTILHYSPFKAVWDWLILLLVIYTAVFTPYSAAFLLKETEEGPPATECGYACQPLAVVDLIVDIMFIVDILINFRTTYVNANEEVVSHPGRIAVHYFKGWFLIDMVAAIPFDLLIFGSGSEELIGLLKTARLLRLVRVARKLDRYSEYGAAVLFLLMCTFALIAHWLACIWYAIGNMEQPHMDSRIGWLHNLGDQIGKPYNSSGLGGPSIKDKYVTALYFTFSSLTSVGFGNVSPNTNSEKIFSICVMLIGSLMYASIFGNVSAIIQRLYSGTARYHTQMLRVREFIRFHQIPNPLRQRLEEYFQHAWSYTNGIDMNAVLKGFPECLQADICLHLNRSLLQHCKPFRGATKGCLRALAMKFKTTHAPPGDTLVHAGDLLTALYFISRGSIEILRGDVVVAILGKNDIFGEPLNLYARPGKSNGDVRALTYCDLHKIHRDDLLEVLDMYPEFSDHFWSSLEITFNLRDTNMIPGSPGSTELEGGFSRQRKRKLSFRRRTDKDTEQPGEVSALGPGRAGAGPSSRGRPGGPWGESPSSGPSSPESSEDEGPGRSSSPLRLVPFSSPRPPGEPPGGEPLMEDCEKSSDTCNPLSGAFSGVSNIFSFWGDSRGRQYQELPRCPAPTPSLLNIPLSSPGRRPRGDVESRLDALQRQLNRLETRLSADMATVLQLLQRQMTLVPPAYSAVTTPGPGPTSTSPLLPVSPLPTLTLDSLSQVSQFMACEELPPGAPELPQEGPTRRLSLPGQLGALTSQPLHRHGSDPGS

CCC(C)n1ncn(-c2ccc(N3CCN(c4ccc(OCC5COC(Cn6cncn6)(c6ccc(Cl)cc6Cl)O5)cc4)CC3)cc2)c1=O (stereo unspecified)
0.019: Z-AUC ([14]; measured here: PEO1 parental Z-AUC)
active: Potency [7] 3.22 µM | Potency (3D7) 3.16 µM | Potency (7G8) 3.55 µM | Potency (CP237) 5.01 µM
inactive: activity change, negative = inhibition [1] -2.36% [at 17.2 µM] | outcome [2] | Potency [3] | Potency [4] | Potency [5] | Potency [6] | outcome [8] | outcome [9] | outcome [10] | Potency [11] | Potency [12] | Potency [13] | Z-AUC [14] -0.487 | activity, negative = inhibition ([15]; parasite line A) 0.495% | activity, negative = inhibition ([15]; parasite line B) -11% | Potency (AA1029) | Potency (AS120) | Potency (ATS189) | Potency (ATS95) | Potency (C2A) | Potency (CP185) | Potency (CP191) | Potency (CP192) | Potency (CP194) | Potency (CP201) | Potency (CP211) | Potency (CP217) | Potency (CP238) | Potency (CP247) | Potency (CP250)
-0.0223: Z-AUC ([14]; measured here: PEO4 Z-AUC)
